Shown are actives, neighbours in structure and some others; about 6.3% of the full set was active somewhere.
TIM10 inh – growth inhibitors of TIM10 yeast strain | S. cerevisiae TIM10 strain growth, BacTiter-Glo luminescence, 24 h | AID 463195 | inhibition, % at 10 µM | hit rate 1.4% among 330,000;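 active = inhibition of 40% or more at the single tested concentration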;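 note: wild-type TIM10 isogenic control strain grown at permissive 25 °C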
MPTP inh – inhibitors of mitochondrial permeability transition pore. isolated mouse mitochondria, Ca2+ swelling absorbance, 30 min. AID 602449. hit rate 1.4% among 360,000. inhibition, % at 10 µM;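 active = inhibition of 50% or more, scaled per plate between neutral and stimulator controls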;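 note: 0% = DMSO wells given calcium and 100% = 1 mM EGTA wells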
Mdm2-MdmX inh – disrupts the human Mdm2-MdmX interaction; O15151+Q00987; SaOS-2 split-luciferase Mdm2/MdmX complementation, luminescence; inhibition, % at 8 µM; hit rate 3% among 330,000;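 active = inhibition of at least 50% at 8 µM in the primary screen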
Target sequence (O15151 whole entry, looked up): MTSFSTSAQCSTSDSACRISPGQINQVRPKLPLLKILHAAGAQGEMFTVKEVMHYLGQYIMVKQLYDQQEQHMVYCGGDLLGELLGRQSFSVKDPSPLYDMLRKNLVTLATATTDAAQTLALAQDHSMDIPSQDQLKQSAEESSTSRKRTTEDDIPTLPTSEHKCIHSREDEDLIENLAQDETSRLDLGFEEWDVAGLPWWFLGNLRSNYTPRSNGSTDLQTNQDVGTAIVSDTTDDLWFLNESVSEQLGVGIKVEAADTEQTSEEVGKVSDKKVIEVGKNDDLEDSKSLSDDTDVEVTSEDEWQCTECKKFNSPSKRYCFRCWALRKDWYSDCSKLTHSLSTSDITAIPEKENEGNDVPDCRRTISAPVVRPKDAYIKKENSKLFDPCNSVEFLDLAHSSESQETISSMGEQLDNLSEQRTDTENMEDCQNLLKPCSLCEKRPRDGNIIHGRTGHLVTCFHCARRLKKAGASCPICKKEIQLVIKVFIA
Target sequence (Q00987 whole entry, looked up): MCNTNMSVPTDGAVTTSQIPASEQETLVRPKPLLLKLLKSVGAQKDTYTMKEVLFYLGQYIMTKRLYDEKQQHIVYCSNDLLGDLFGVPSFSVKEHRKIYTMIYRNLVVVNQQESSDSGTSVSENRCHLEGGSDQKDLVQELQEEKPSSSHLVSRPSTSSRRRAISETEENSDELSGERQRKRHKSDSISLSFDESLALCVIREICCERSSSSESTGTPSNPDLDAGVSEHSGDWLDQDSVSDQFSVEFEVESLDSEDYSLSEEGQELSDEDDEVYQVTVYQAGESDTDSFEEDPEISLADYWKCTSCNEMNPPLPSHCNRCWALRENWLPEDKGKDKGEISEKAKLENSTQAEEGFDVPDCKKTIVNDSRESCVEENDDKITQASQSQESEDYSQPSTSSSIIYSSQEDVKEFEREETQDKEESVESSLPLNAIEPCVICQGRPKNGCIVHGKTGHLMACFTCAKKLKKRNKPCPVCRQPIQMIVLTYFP
tim23-1 inh – inhibits growth of tim23-1 mutant yeast; hit rate 1.3% among 330,000; S. cerevisiae tim23-1 growth, BacTiter-Glo luminescence, 24 h; inhibition, % at 20 µM;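 active = growth inhibition of the mutant yeast at or above 50%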;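 note: temperature-sensitive mutant grown at 25 °C; plate controls were DMSO-treated mutant yeast for no effect and medium wells lacking yeast for full effect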
tim10-1 inh – tim10-1 yeast growth inhibition; S. cerevisiae tim10-1 ts strain growth, BacTiter-Glo, 24 h; inhibition, % at 20 µM; hit rate 2.2% among 330,000; AID 463190;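 active = inhibition of at least 40%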;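 note: mutant grown at 25 °C; 0% = DMSO wells with yeast and 100% = wells holding no yeast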
MPTP counter – membrane potential counter-screen of mitochondrial pore inhibitors. shares compounds with MPTP inh. isolated mitochondria, Rhodamine 123 fluorescence. inhibition, % at 10 µM. hit rate 78% among 5,000. AID 624504; in the data active = inhibition above about 22%;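 note: 0% = DMSO vehicle and 100% = positive control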
MPTP swell DR – MPTP inhibition, dose response swelling confirmation. shares compounds with MPTP inh. isolated mitochondria swelling, absorbance. IC50, µM. hit rate 58% among 780. AID 651561; in the data active = IC50 below about 20 µM
MPTP cs DR – counter-screen for mitochondrial permeability transition pore inhibitors, dose response | IC50, µM | AID 651564 | hit rate 49% among 780 | isolated mitochondria counterscreen, fluorescence read-out | shares compounds with MPTP inh; in the data active = IC50 below about 80 µM
* hit, by the source's call; i = inactive; · = no result shown.

SMILES	TIM10 inh	MPTP inh	Mdm2-MdmX inh	tim23-1 inh	tim10-1 inh	MPTP counter	others
O=C(CSc1ccc(C(F)(F)F)cc1[N+](=O)[O-])Nc1ccccc1	-21	59*	-9	0	-7	61*
CN1CCN(C2=Cc3ccccc3Sc3cc(F)c(F)cc32)CC1	17	93*	36	-6	38	-12
O=[N+]([O-])c1cccnc1N1CCC(c2cc(-c3ccc(Cl)cc3Cl)n[nH]2)CC1	32	-6	25	26	37	·
CCOC(=O)C(C)On1c(-c2cccc(Cl)c2)nc2ccc([N+](=O)[O-])cc21 (configuration not stated)	15	87*	2	27	21	99*
CC(=O)C1=CCC(c2ccccc2)N(S(=O)(=O)c2ccccc2)C1 (configuration not stated)	·	1	·	·	·	·
O=C(C[n+]1cccc(C(=O)Nc2ccccc2)c1)c1ccccc1	·	-2	·	·	·	·
O=C(NC(c1ccc(Cl)cc1)c1cc(Cl)c2cccnc2c1O)c1cccnc1 (configuration not stated)	·	-1	·	·	·	·
Fc1ccc(-[n+]2nc(Nc3ccccc3)sc2-c2cccc(Cl)c2Cl)cc1	14	95*	3	17	17	109*
CCOC(=O)c1ccc(-c2c(C(=O)OCC)oc3cc(O)c(CC)cc3c2=O)o1	5	82*	0	13	23	86*
Cc1ccc(/C=C/c2ccc3cccc(O)c3n2)s1	-10	0	-97	6	15	·
c1ccc(CN2CCC(CNc3ncnc4ccccc34)C2)cc1 (configuration not stated)	·	7	·	·	·	·
Nn1c(SCC(=O)N2CCCC2)nnc1-c1cccs1	·	0	·	·	·	·
CCCc1ccc(C(C)NC(=S)NCc2ccc(F)cc2)cc1 (configuration not stated)	23	64*	12	10	31	91*
COc1ccc2ccc(O)c(CN3CCN(S(=O)(=O)c4cc([N+](=O)[O-])ccc4C)CC3)c2c1	15	-2	26	19	19	·
O=c1[nH]c(CN2CCCCC2)nc2c1C1(CCCCC1)Cc1ccccc1-2	23	77*	14	22	31	-2	MPTP swell DR=>100;MPTP cs DR=>80
O=C(CCC(=O)N1CCN(c2ccc(F)cc2)CC1)c1ccc(Cl)cc1	25	1	5	15	10	·
CNC(=O)Nc1cc(C(F)(F)F)cc(C(F)(F)F)c1	6	64*	33	-12	-9	94*
CC1CCc2nc(NC(=O)CN3CCN(Cc4ccc5c(c4)OCO5)CC3)sc2C1 (configuration not stated)	31	56*	32	7	12	7	MPTP swell DR=i;MPTP cs DR=46*
N/C(=N\OC(=O)c1ccccc1F)c1cccc([N+](=O)[O-])c1	19	-1	-196	16	28	·
CC(C)CN1C(=O)c2ccc(C(=O)Nc3ccncc3)cc2C1=O	3	60*	0	5	10	70*
C=C[C@H]1CN2CC[C@H]1C[C@H]2[C@H](O)c1ccnc2ccc(OC)cc12	1	·	-22	-7	1	·
CCN1C(=O)CSC1=NC1C2CC3CC(C2)CC1C3 (configuration not stated)	-14	77*	6	24	8	-4	MPTP swell DR=8.1*;MPTP cs DR=36*
O=C(CCCN1C(=O)/C(=C/c2ccccc2)SC1=S)N1CCOCC1	17	0	30	39	38	·
CC(C)(C)NC(=S)NNC(=O)[C@H]1C[C@@H]1c1ccccc1	15	3	-8	4	15	·
N#C/C(=C(/O)COC(=O)c1ccccc1O)c1nc2ccccc2s1	3	100*	-17	0	8	94*
SMILES	TIM10 inh	MPTP inh	Mdm2-MdmX inh	tim23-1 inh	tim10-1 inh	MPTP counter	others
CCOC(=O)c1ccc(NC(=S)NCc2ccccc2)cc1	34	89*	-8	39	17	87*
O=C(CCc1ccccc1)NC(NC(=S)Nc1cccc(Cl)c1)C(Cl)(Cl)Cl (configuration not stated)	18	94*	24	19	16	78*
c1cc2cc(CNc3nc(NCC4CC4)nc4ccsc34)ccc2o1	·	49	·	·	·	·
CC(C)(C)c1ccc(NC(=O)N2CCN(c3ccc([N+](=O)[O-])cn3)CC2)cc1	18	67*	14	16	22	54*
CN1C(=O)c2cccc(NCCCCCCN3C(=O)c4ccccc4C3=O)c2C1=O	-5	108*	20	-3	10	94*
COc1ccc(-c2coc3c(C(=O)NCc4ccc(OC)c(OC)c4)cccc23)c(C)c1	·	98*	·	·	·	102*
COc1ccc(NC(=O)c2ccccc2)c([N+](=O)[O-])c1	23	0	-47	8	24	·

High-throughput results as filed in PubChem.
